Experimental data: the supplement of paper PMC12636033
± gives the standard deviation of the averaged measurements. The full ranking holds about 33,000 sequences; the median of “E-score (rank enrichment, -0.5 to 0.5)” is about -0.0075, and the highest 2% start at about 0.23. The list comes from a sample in which the highest values are over-represented; it also holds similar and randomly drawn sequences.

test system: WT Max(13-93) synthetic (M65Nle); assay: PBM 8-mer E-score (E-score (rank enrichment, -0.5 to 0.5)); higher = stronger preferential binding
Procedure: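 Protein binding microarray (universal PBM chip covering all 10-mers in fixed probe flanks) with chemically synthesized human Max(13-93) bHLH-LZ analogs (not full-length Max) bearing noncanonical residues (hArg, Tha, Aib, Nle at 65) and aromatic Cys staples. Read-out per 8-mer (and its reverse complement): E-score (rank-based enrichment, -0.5 to 0.5) and Z-score of median probe intensity.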

Sequence | PBM 8-mer E-score
CAAATGTG | 0.152 ± 0.026
ATGATAAT | 0.251 ± 0.078
TAAAACCA | 0.148 ± 0.056
GTAAGTTA | 0.0737 ± 0.022
CAATGATC | -0.0206 ± 0.062
ACTAGTAG | 0.11 ± 0.088
AGGACGAT | 0.0538 ± 0.14
CCGACCGA | -0.158 ± 0.039
ATCATAAG | 0.172 ± 0.039
ATCTTTCG | 0.0243 ± 0.034
AGCGTGCA | 0.285 ± 0.03
ACTAGTAA | 0.256 ± 0.1
TAATGACA | 0.256 ± 0.013
ATGTTAAC | 0.291 ± 0.035
TAGGCATA | 0.0815 ± 0.076
GCGTGACC | 0.075 ± 0.14
AATACAAA | 0.288 ± 0.024
ACTCGGTA | -0.0471 ± 0.064
TATATGAA | 0.15 ± 0.097
CCTAATTA | 0.138 ± 0.094
GTCTCTAA | -0.108 ± 0.17
AACTATAA | 0.269 ± 0.028

Sequence | PBM 8-mer E-score
GAACCCCC | -0.387 ± 0.031
GGTTCCTA | -0.109 ± 0.046
CAATAATA | 0.275 ± 0.019
GTGTGTAA | 0.0936 ± 0.013
TCTAACAA | -0.0242 ± 0.029
CGTGTCTC | 0.201 ± 0.035
GTATCGAA | -0.0312 ± 0.052
AATGAACG | 0.163 ± 0.04
ACACTAGG | -0.0884 ± 0.012
AATTTATC | 0.15 ± 0.049
CAACGCAG | -0.158 ± 0.021
GGCTAGAC | -0.217 ± 0.07
GCAGAAGC | -0.118 ± 0.075
AACGTGTA | 0.26 ± 0.0055
CGGCAGAC | -0.218 ± 0.039
AACAGACT | 0.125 ± 0.061
ACGTTATG | 0.24 ± 0.0059
ATATTCTC | 0.189 ± 0.055
AAGATAAG | 0.152 ± 0.024
GTATAAGA | 0.176 ± 0.037
AAGACACG | 0.246 ± 0.021
CCCTGGCG | -0.198 ± 0.061

Sequence | PBM 8-mer E-score
CTAAAACA | -0.07401 ± 0.00047
ACAGTCCG | -0.0248 ± 0.0053
AATAGGTA | 0.195 ± 0.0039
ATTAATGA | 0.264 ± 0.076
GTTGTTTA | 0.212 ± 0.071
ACTGATGC | -0.0431 ± 0.041
CGTGGCAC | 0.251 ± 0.063
ACACGACC | 0.0326 ± 0.019
GAAGCTCA | -0.152 ± 0.13
CATGTGTA | 0.357 ± 0.029
TCGTGGCA | 0.219 ± 0.1
AAATATAC | 0.199 ± 0.028
CGTTACTA | 0.108 ± 0.1
CCGCCCGG | -0.265 ± 0.039
CCGCGTGA | 0.172 ± 0.0086
CATCCAAG | -0.0693 ± 0.012
AGCACGTC | -0.118 ± 0.093
AGGTGGTG | 0.109 ± 0.09
CCGGCCAC | -0.164 ± 0.0042
CAGATATA | 0.108 ± 0.023
CAAGATAC | 0.146 ± 0.047
ATGACCTC | 0.0149 ± 0.085

Sequence | PBM 8-mer E-score
AATCCTCT | 0.079 ± 0.071
CTCAAGAA | 0.026 ± 0.0068
ACTACACA | 0.306 ± 0.067
AGAACTGC | -0.0987 ± 0.0029
GATGTGGA | 0.152 ± 0.011
AGCATGTG | 0.295 ± 0.0053
CCAGGTAG | -0.0484 ± 0.088
CACGGTCG | -0.27 ± 0.0093
AGCACGTA | -0.0146 ± 0.12
ATGTGCAA | 0.203 ± 0.06
GGTTTAAA | 0.233 ± 0.043
GTTAACAA | 0.138 ± 0.024
ATCACTGA | -0.0485 ± 0.06
GGGGGTCA | -0.172 ± 0.1
CTGTCTGA | 0.00168 ± 0.0099
GCGGCCTA | -0.209 ± 0.12
AACCATGT | 0.2698 ± 0.00089
AATGATAC | 0.2224 ± 0.00047
CGTATTCA | -0.00816 ± 0.064
ATGACAAC | 0.166 ± 0.029
